# Measured values published in PubChem BioAssay (Tox21).
# Results filed as inconclusive are left out. Where a call stands in place of a potency, no number is given. Active and inactive are the calls of the source. Calls follow the shape of the full dose curve.
# Experiment: qHTS assay to identify small molecule agonists of the AP-1 signaling pathway (AID 1159526)
# Conditions: ME-180 (cervical carcinoma) AP-1-bla reporter, beta-lactamase FRET ratio, 5 h; series mostly up to 76.8 µM
row,SMILES,Potency
1,c1ccc(Oc2ccccc2)cc1,inactive
2,O=c1[nH]cnc2[nH]ncc12,inactive
3,CCNc1ccccc1,inactive
4,O=C1C(c2[nH]c3ccccc3c2O)=Nc2ccccc21,inactive
5,CCCCOC(=O)c1ccc(N)cc1,inactive
6,CCCOC(=O)c1ccccc1,inactive
7,COC(=O)CCCC(=O)OC,inactive
8,CC(O)CC(C)(C)O (stereo not drawn),inactive
9,CN(C)CCOC(=O)COc1ccc(Cl)cc1,inactive
10,CN/C(=C\[N+](=O)[O-])NCCSCc1csc(CN(C)C)n1,inactive
11,CC(=O)CC(C)(C)O,inactive
12,CC(C)=CCl,inactive
13,O=S(=O)(O)c1ccccc1,inactive
14,COC(=O)c1cccnc1,inactive
15,COc1ccc(OC)cc1,inactive
16,O=C(O)c1ccc(C(=O)O)c(C(=O)O)c1,inactive
17,CC(=O)c1ccc(O)cc1,inactive
18,CCOC(=O)c1ccc(N)cc1,inactive
19,COc1cc(OC)c(C(=O)CCCN2CCCC2)c(OC)c1,inactive

row,SMILES,Potency
1,CC(C)c1cccc(C(C)C)c1,inactive
2,NCCNCCN,inactive
3,Cc1ccc(C(C)C)c(O)c1,inactive
4,Cc1ccc([N+](=O)[O-])cc1S(=O)(=O)O,inactive
5,Cc1ccc2ncccc2c1,inactive
6,CC(C)CC(=O)CC(C)CC(C)C (stereo not drawn),inactive
7,OC1C(O)C(O)C(O)C(O)C1O (stereo not drawn),inactive
8,O=C1CCCC1,inactive
9,CCCCCCCC=O,inactive
10,CC(C)(C#N)c1cc(Cn2cncn2)cc(C(C)(C)C#N)c1,inactive
11,CC(=O)OCc1ccco1,inactive
12,CCCCCCCCCCCCCCCCO,inactive
13,Cc1ccc(S(=O)(=O)N=C=O)cc1,inactive
14,O=S(=O)(O)c1ccc(N=Nc2c(O)ccc3cc(S(=O)(=O)O)ccc23)cc1,inactive
15,CCc1ccccc1CC,inactive
16,Nc1nc(N)nc(-c2ccccc2)n1,inactive
17,COc1ccc([N+](=O)[O-])cc1N,inactive
18,CC(C)CCCCCCCOC(=O)CCCCC(=O)OCCCCCCCC(C)C,inactive
19,CC1(C)CC(N)CC(C)(CN)C1 (stereo not drawn),inactive
